According to PubChem BioAssay:
Activity calls are given as the source filed them. No rule for the calls is given here.

Molecular target: Pantothenate synthetase (Mycobacterium tuberculosis (strain ATCC 25618 / H37Rv)) (UniProt P9WIL5)
Test: Recombinant Mtb pantothenate synthetase (PanC) inhibitors, coupled enzyme, confirmatory (AID 375);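 also: 0% = full reaction with vehicle and 100% = no enzyme background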
Details: coupled enzyme assay; at 10 µM, stronger effect = higher value

Chain of Pantothenate synthetase (Mycobacterium tuberculosis (strain ATCC 25618 / H37Rv)) (P9WIL5 whole entry, looked up): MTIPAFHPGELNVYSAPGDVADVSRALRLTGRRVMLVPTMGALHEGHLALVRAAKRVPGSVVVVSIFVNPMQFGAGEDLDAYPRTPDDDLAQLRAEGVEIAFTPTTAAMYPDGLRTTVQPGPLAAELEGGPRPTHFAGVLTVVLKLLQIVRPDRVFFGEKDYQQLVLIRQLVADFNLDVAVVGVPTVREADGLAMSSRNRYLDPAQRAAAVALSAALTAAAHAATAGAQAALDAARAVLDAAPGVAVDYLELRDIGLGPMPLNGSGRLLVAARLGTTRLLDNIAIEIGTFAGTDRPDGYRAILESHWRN

Row | Compound | inhibition
1 | C=CCOc1ccc(C2/C(=C(\O)c3c(C)[nH]c(C(=O)OC)c3C)C(=O)C(=O)N2CCN(C)C)cc1 (stereo not given) | 0% (inactive)
2 | COc1cc(-n2nc(C)c3c2OC(N)=C(C#N)C3c2ccccc2)c(Cl)c(Br)c1O (stereo not given) | 9% (inactive)
3 | CCOC(=O)c1c(N)sc(C(=O)N2CCOCC2)c1C | 4% (inactive)
4 | CCn1c(C(=O)N2CCCC(C(=O)NCCCc3ccccc3)C2)cc2sccc21 (stereo not given) | 0% (inactive)
5 | CC(C)NCC(O)COc1cccc2[nH]ccc12 (stereo not given) | 0% (inactive)
6 | CCn1c(SCC(=O)Nc2ccc3c(c2)OCO3)nnc1-c1ccccc1O | 2% (inactive)
7 | Cc1cc(C)c(NC(=O)C2CSCCS2)c(C)c1 (stereo not given) | 0% (inactive)
8 | CCOC(=O)c1sc2nc(NC(=O)COc3ccccc3)sc2c1C | 0% (inactive)
9 | Cn1c(-c2ccccc2)c(CCO)c2ccccc21 | 9% (inactive)
10 | O=C(NCCCN1CCCC1=O)c1ccc2c(=O)n(Cc3ccco3)c(=S)[nH]c2c1 | 0% (inactive)
11 | Cc1ccc(NC(=O)CSc2nnc(Cc3cccn3C)n2-c2ccc(F)cc2)cc1 | 6% (inactive)
12 | CS(=O)(=O)N(CC(=O)NCCSCc1cccc(Cl)c1)c1ccc2c(c1)OCO2 | 1% (inactive)
13 | CCC(=O)N1CCc2cc(Br)cc(S(=O)(=O)CCC(=O)NCC3CCCO3)c21 (stereo not given) | 0% (inactive)
14 | CC(=O)c1cc2c(=O)c3cc(C)ccc3oc2nc1C | 0% (inactive)
15 | Cc1onc(-c2ccccc2)c1C(=O)N[C@@H]1C(=O)N2[C@@H]1SC(C)(C)[C@@H]2C(=O)O | 0% (inactive)
16 | CC(=O)[C@H]1[C@H](C#N)C[C@H]2[C@@H]3CC=C4C[C@@H](O)CC[C@]4(C)[C@H]3CC[C@@]21C | 0% (inactive)
17 | O=C(Cc1c(O)c2ccccc2[nH]c1=O)NCc1ccc(F)cc1 | 0% (inactive)
18 | CCOc1cc2oc(=O)c3c(c2cc1Cl)CCC3 | 0% (inactive)
19 | O=C(C1CCCN(S(=O)(=O)c2ccc(Br)s2)C1)N1CCCCCC1 (stereo not given) | 0% (inactive)
20 | CC(=O)Nc1c2c(nn1-c1ccc(C)cc1C)CSC2 | 0% (inactive)

Row | Compound | inhibition
21 | COc1ccc(C(=O)N2CCN(C(=O)c3ccco3)CC2)cc1OC | 4% (inactive)
22 | CCSc1nnc(NC(=O)CSc2ncccn2)s1 | 0% (inactive)
23 | Cn1c(=O)c2c(nc(SCCCC#N)n2Cc2c(F)cccc2Cl)n(C)c1=O | 0% (inactive)
24 | Cc1ccc2nc(NC(=O)C3CCCN(S(=O)(=O)c4cnc[nH]4)C3)sc2c1 (stereo not given) | 1% (inactive)
25 | Cc1ccc(S(=O)(=O)NCCSc2nnnn2-c2ccc(C(N)=O)cc2)cc1 | 0% (inactive)
26 | CC1CCCC(C)N1C(=O)COC(=O)c1ccc[nH]c1=O (stereo not given) | 0% (inactive)
27 | CC1CCN(C(=O)CN2C(=O)C(C)(C)Oc3ccc(C(=O)NC4CCCC4)cc32)CC1 | 0% (inactive)
28 | O=C(Nc1nccs1)c1cccc(NC(=O)C2CC2)c1 | 6% (inactive)
29 | CN(C)S(=O)(=O)N1CCN(c2cccc(Cl)c2)CC1 | 0% (inactive)
30 | c1ccc(Cc2ccc(OCCn3cncn3)cc2)cc1 | 0% (inactive)
31 | O=C(O)C1C2C=CC3(CN(C4CCCC4)C(=O)C13)O2 (stereo not given) | 4% (inactive)
32 | COc1ccc(C(CNC(=O)c2cc(C)oc2C)N2CCOCC2)cc1 (stereo not given) | 0% (inactive)
33 | COc1ccc2cc(CN(CCO)C(=O)c3ccc(Br)cc3)c(=O)[nH]c2c1 | 14% (inactive)
34 | CCOC(=O)c1oc2ccccc2c1NC(=O)c1cccc(OC)c1OC | 0% (inactive)
35 | CC(C)CC(=O)CN1C(=O)C2(OCCO2)c2ccccc21 | 0% (inactive)
36 | CC1CCN(C(=O)c2ccc(C(=O)N3CCC(C)CC3)cc2)CC1 | 0% (inactive)
37 | Cc1occc1-c1nc(-c2ccncc2)no1 | 3% (inactive)
38 | Cc1ccc(/C(O)=C2\C(=O)C(=O)N(CCCN(C)C)C2c2ccccn2)cc1 (stereo not given) | 1% (inactive)
39 | Cn1c(-c2ccc(F)cc2)cnc1SCC(=O)Nc1ccccc1N1CCOCC1 | 0% (inactive)
40 | COc1cc(/C=N/n2c(C)nnc2C)cc(OC)c1OC | 4% (inactive)
